{"source": "PubChem BioAssay (EPA / NIEHS)", "note": "Results filed as inconclusive are left out. Activity calls are given as the source filed them. How the source made its calls, unless noted: active means hit-call score of the fitted dose curve at least 0.9, where 1 is the maximum; inconclusive means response in the unintended direction; inactive means score below 0.9."}
{"read-out": "not listed separately", "assay": "CEETOX_H295R_MTT_cell_viability: Viability Assessment in the CeeTox HT-H295R MTT Assay (AID 2283718; active means hit-call score of the fitted dose curve at least 0.9, where 1 is the maximum; inactive means score below 0.9;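 on AC50: curve fitted both ways so AC50 may mark viability loss or gain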)", "method_in_brief": "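H295R cells prestimulated 48 h with 10 uM forskolin, then exposed 48 h to test chemical (0.1% DMSO final). Viability by MTT (0.5 mg/ml, 4 h, 37 C), absorbance 570/650 nm; percent change versus DMSO, bidirectional fit.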"}
{"smiles": "CCCCCC(=O)O[C@]1(C(C)=O)CC[C@H]2[C@@H]3CCC4=CC(=O)CC[C@]4(C)[C@H]3CC[C@@]21C", "AC50": "13.4 µM (active)"}
{"smiles": "OCCCO", "outcome": "inactive"}
{"smiles": "CC(=N[Si](C)(C)C)O[Si](C)(C)C", "outcome": "inactive"}
{"smiles": "O=C(OCc1ccccc1)c1ccccc1O", "outcome": "inactive"}
{"smiles": "CC=CC(=O)C1=C(C)C=CCC1(C)C", "outcome": "inactive"}
{"smiles": "c1coc(CNc2ncnc3nc[nH]c23)c1", "outcome": "inactive"}
{"smiles": "CCCCCCCCCCCCN1CCOCC1", "outcome": "inactive"}
{"smiles": "CC(=O)c1ccc2ccccc2c1", "outcome": "inactive"}
{"smiles": "COc1ccc2[nH]cc(CCNC(C)=O)c2c1", "outcome": "inactive"}
{"smiles": "c1ccc(OCCOc2ccccc2)cc1", "outcome": "inactive"}
{"biological_target": "Luciferin 4-monooxygenase (Photinus pyralis) (UniProt P08659)", "sequence (P08659 whole entry, looked up)": "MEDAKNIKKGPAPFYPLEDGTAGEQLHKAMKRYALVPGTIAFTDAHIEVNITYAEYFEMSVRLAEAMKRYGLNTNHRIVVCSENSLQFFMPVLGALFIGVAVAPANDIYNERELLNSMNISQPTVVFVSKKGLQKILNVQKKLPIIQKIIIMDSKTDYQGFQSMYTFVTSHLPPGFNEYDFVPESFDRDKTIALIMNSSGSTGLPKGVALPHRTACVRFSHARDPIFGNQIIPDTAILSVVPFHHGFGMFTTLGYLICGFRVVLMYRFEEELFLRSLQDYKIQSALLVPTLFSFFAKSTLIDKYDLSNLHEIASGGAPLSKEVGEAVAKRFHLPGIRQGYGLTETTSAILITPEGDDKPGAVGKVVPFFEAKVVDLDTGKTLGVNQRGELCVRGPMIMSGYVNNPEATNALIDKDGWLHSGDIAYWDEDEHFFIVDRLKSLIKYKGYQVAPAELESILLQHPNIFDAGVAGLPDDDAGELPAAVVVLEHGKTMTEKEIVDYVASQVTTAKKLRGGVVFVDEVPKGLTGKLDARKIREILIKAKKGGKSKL", "assay": "CCTE_Simmons_QuantiLum_inhib_2: CCTE's Firefly Luciferase Inhibition Assay, Simmons Lab (AID 2283767)", "method_in_brief": "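Eight test concentrations, 5 nM up to 87.5 uM final, preincubated 30min at 37C in the dark with purified luciferase (0.5% DMSO final). Detection reagent (150uM D-luciferin, 147uM dATP, 75uM CoA, pH 7.8) injected per well before kinetic luminescence read; three replicates.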"}
{"smiles": "CN(C)C(=O)Nc1ccccc1", "outcome": "inactive"}
{"smiles": "CC1=CCC(=C(C)C)CC1", "outcome": "inactive"}
{"smiles": "O=Cc1ccccc1O", "outcome": "inactive"}
{"smiles": "O=c1cc[nH]cc1", "outcome": "inactive"}
{"smiles": "O=C(O)C1=NN(c2ccc(S(=O)(=O)O)cc2)C(=O)C1", "outcome": "inactive"}
{"system": "not listed separately", "assay": "ACEA_AR_agonist_AUC_viability: ACEA Biosciences xCELLigence Real-Time Cell Analysis on Androgen Receptor Agonism for Viability (AID 2283775);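 on AC50: viability read 80 hours after compound addition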", "method_in_brief": "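22Rv1 cells; impedance growth kinetics; 8-pt 1:4 dilutions from 100 uM top final, ≤0.5% DMSO; n = 2; 80 h read; AUC viability, loss-of-signal vs DMSO.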"}
{"smiles": "CC(=O)Oc1c(C)c(C)c2c(c1C)CC[C@@](C)(CCC[C@H](C)CCC[C@H](C)CCCC(C)C)O2", "outcome": "inactive"}
{"smiles": "CCCCCCCCCOS(=O)(=O)O", "outcome": "inactive"}
{"smiles": "NCCN1CCNCC1", "outcome": "inactive"}
{"smiles": "CC(C)(C)c1ccc(S)cc1", "outcome": "inactive"}
{"smiles": "C=CC(C)CCCC(C)(C)O", "note": "(stereo not drawn)", "outcome": "inactive"}
{"smiles": "CC1=CCC(C(C)C)=CC1", "outcome": "inactive"}
{"smiles": "CCCC(O)C(CC)CO", "note": "(stereo not drawn)", "outcome": "inactive"}
{"smiles": "CCC(C)COC(=O)CC(C)C", "note": "(stereo not drawn)", "outcome": "inactive"}
{"smiles": "CCCCN(CCCC)CCCCCCN(CCCC)CCCC", "outcome": "inactive"}
{"smiles": "COc1ccc(OC)cc1", "outcome": "inactive"}
{"smiles": "CCNC(=S)NCC", "outcome": "inactive"}
{"smiles": "[Na+]", "outcome": "inactive"}
{"smiles": "C1=COCCC1", "outcome": "inactive"}
{"smiles": "CC(C)N(c1ccccc1)C(C)C", "outcome": "inactive"}
{"smiles": "CC(=O)CC(=O)N(C)C", "outcome": "inactive"}
{"smiles": "O=C(OCc1ccccc1)c1ccccc1O", "outcome": "inactive"}
{"smiles": "CN(C)C(=O)Nc1ccccc1", "outcome": "inactive"}
{"smiles": "CNC(=C[N+](=O)[O-])NCCSCc1ccc(CN(C)C)o1", "outcome": "inactive"}
{"smiles": "CC1=CCC(=C(C)C)CC1", "outcome": "inactive"}
{"smiles": "CC(=O)OC(C)(C)C", "outcome": "inactive"}
{"smiles": "c1coc(CNc2ncnc3nc[nH]c23)c1", "outcome": "inactive"}
{"smiles": "O=Cc1ccccc1O", "outcome": "inactive"}
{"smiles": "CCCCCCCCCO", "outcome": "inactive"}
{"smiles": "CCOCC(C)O", "note": "(stereo not drawn)", "outcome": "inactive"}
{"smiles": "CC(=O)c1ccc2ccccc2c1", "outcome": "inactive"}
{"smiles": "CC1=CCC(C(C)(C)O)CC1", "note": "(stereo not drawn)", "outcome": "inactive"}
{"smiles": "CCCCOCCOCCOCCO", "outcome": "inactive"}
{"smiles": "COc1ccc2[nH]cc(CCNC(C)=O)c2c1", "outcome": "inactive"}
{"smiles": "OC[C@H]1O[C@@H](O[C@H]2[C@H](O)[C@@H](O)[C@H](O)O[C@@H]2CO)[C@H](O)[C@@H](O)[C@H]1O", "AC50": "0.603 µM (active)"}
{"smiles": "NC(=O)c1cccnc1", "outcome": "inactive"}
{"smiles": "FC(F)(F)c1ccc(Cl)c(Cl)c1", "outcome": "inactive"}
{"smiles": "c1ccc(OCCOc2ccccc2)cc1", "outcome": "inactive"}
{"smiles": "O=C(O)C1=NN(c2ccc(S(=O)(=O)O)cc2)C(=O)C1", "AC50": "8.67 µM (active)"}
